Assay results reported in PubChem BioAssay (NCI).
The panel holds about 83,000 compounds, 20% with a hit somewhere; the sample as a whole holds those more often.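 Cell lines were cultured in 96-well plates, exposed to a single compound concentration, and assessed for percent growth 48 hours later.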 A number with no mark means an inactive call. Active and inactive are the calls of the source. How the source made its calls: active means growth percent below 10; inactive means the rest.

Assays:
Test in all cases: NCI-60 one-dose screen, 48 h (100 = growth as untreated, 0 = no growth, -100 = all killed)
Settings in all cases: 10 µM unless noted
[1] = tested on: SR leukemia
[2] = tested on: RPMI-8226 leukemia
[3] = tested on: OVCAR-8 ovarian
[4] = tested on: OVCAR-5 ovarian
[5] = tested on: OVCAR-4 ovarian
[6] = tested on: IGROV1 ovarian
[7] = tested on: OVCAR-3 ovarian
[8] = tested on: HS 578T breast
[9] = tested on: NCI/ADR-RES ovarian
[10] = tested on: SK-OV-3 ovarian

Row | Compound | growth [1] | growth [2] | growth [3] | growth [4] | growth [5] | growth [6] | growth [7] | growth [8] | growth [9] | growth [10]
1 | CCCCn1c(NC(C)=O)c(S(=O)(=O)c2ccccc2)c2nc3ccccc3nc21 | 86.9% | 107% | 98.9% | 93.2% | 100% | 76.3% | 95.7% | 95.9% | 97.7% | 
2 | c1cc(OCCN2CCCCCC2)ccc1CNc1ccc2nc(CCC3CCCCC3)[nH]c2c1 | 26.1% | 4.27% (active) | 65.6% | 79.5% | 51.4% | 43.2% | 77.3% | 65.2% | 66.9% | 
3 | NS(=O)(=O)c1ccc(C(=O)N=Nc2c(O)[nH]c3ccc(Cl)cc23)cc1 | 95.3% | 98.5% | 95% | 110% | 99.7% |  | 113% | 99.5% | 102% | 108%
4 | CCCCCCCCn1ccc2cc(NC(=O)CN3CCN(c4cc(C)nc(Cl)n4)CC3)ccc21 | 73.3% | 73.5% | 94.9% | 95.2% | 75.2% |  | 108% | 94.2% | 84.8% | 105%
5 | O=C(Oc1ccc2c(c1)sc1nc(-c3ccccc3)[nH]c(=O)c12)C(F)(F)F | 18.9% | 24.1% | 40.8% | 73.4% | 51.4% | 32.9% | 9.6% (active) | 18.8% | 7.5% (active) | 
6 | COc1ccc(NC(=O)c2ccc(Nc3ncnc4c3cnn4-c3cccc(F)c3)cc2)cc1 | 95.2% | 96.6% | 99.2% | 100% | 103% |  | 110% | 97.4% | 103% | 111%
7 | O=S(=O)(Nc1cc(Sc2nc3ccccc3s2)c(O)c2ccccc12)c1ccc2ccccc2c1 | 100% | 88.5% | 75.3% | 111% | 77.8% | 101% | 82.6% | 101% | 86.1% | 
8 | Cc1ncc(C(=O)Nc2ccc(CN3CCN(C)CC3)c(C(F)(F)F)c2)cc1C#Cc1cnc(N)c2ccc(C#N)cc12 | 4.87% (active) | 7.42% (active) | 3.22% (active) | -24.7% (active) | -7.66% (active) | -43.9% (active) | 25% | -8.89% (active) | 39% | 
9 | CCOC(=O)c1cnn(CC(C)O)c1NC(=O)NCc1cccc(F)c1 (stereo not given) | 92.1% | 90.3% | 106% | 107% | 122% |  | 107% | 103% | 96.9% | 101%
10 | CN(C)/C(N)=N/N=C(\c1ccccc1)c1ccccn1 | 85.5% | 92.1% | 103% | 102% | 86.6% | 93.7% | 93.7% | 97.8% | 98.3% | 
11 | N#Cc1ccc(O)c(C2=NCC(c3ccc(-c4ccccc4)cc3)O2)c1 (stereo not given) | 23.7% | 23.8% | 16.6% | 38.7% | -1.03% (active) |  | 22.7% | 48.9% | 5.24% (active) | 3.28% (active)
12 | CC(C)NS(=O)(=O)/N=C1\NC(=O)NC1=C(Cl)Cl | 19.7% | 91.1% | 96.2% | 115% | 106% | 97.1% | 98.5% | 97.9% | 98.5% | 
13 | Cc1ccc2nc(-c3ccc(C(=O)N/N=C/c4ccc([N+](=O)[O-])cc4)cc3)[nH]c2c1 | 92% | 95.6% | 105% | 96.5% | 107% | 91.3% | 115% | 105% | 106% | 
14 | O=C(NCCCCO)c1cncnc1Nc1ccc2c(ccn2Cc2cccc(F)c2)c1 | 93.4% | 95.3% | 101% | 86.3% | 100% | 88.1% | 98.5% | 94.1% | 91.3% | 
15 | O=C1Nc2ccccc2/C1=N/N1C(=O)CN(CCCl)C1=O | 104% | 101% | 100% | 103% | 118% | 97.1% | 113% | 95.9% | 102% | 
